# From PubChem BioAssay
# RGS16-Gao – modulators of RGS16 binding to Galphao, primary screen, biochemical, human proteins, multiplexed bead flow cytometry; bead-based flow cytometry RGS16-Galphao binding, fluorescence; actives lie on both sides; binding response (% of control), % at 10 µM; actives 0.38% (n = 220,000); AID 1441, 2008;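 further: Galphao activated by GDP with aluminum fluoride before binding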
# Target sequence (O15492 whole entry, looked up): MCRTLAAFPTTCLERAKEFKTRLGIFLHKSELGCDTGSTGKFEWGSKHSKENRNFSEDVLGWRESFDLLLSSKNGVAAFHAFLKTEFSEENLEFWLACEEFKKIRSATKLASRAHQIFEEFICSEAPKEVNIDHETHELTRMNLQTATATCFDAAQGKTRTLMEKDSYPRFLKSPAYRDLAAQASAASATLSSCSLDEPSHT
# Target sequence (P09471 whole entry, looked up): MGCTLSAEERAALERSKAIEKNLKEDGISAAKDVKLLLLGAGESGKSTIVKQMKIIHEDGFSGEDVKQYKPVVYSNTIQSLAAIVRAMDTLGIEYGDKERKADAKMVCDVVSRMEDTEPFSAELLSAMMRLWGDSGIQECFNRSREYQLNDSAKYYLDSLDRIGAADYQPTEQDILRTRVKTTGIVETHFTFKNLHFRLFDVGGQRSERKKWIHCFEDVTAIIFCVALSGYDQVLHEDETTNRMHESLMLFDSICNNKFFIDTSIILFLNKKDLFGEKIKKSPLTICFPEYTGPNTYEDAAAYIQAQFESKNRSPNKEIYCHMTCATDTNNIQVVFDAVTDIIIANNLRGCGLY
# RGS4-Gao reg – modulators of RGS4 binding to Galphao, primary screen, biochemical, multiplexed bead flow cytometry; Guanine nucleotide-binding protein G(o) subunit alpha (Homo sapiens), P09471; actives lie on both sides; binding response (% of control), % at 10 µM; actives 0.33% (n = 220,000); AID 1415, 2008; in the data active means binding response below about 49% or above about 150%; inactive means in between;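 further: fluorescent Galphao activated with aluminum fluoride binding bead-coupled RGS4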
# Target sequence (P09471 whole entry, looked up): as above
# RGS8-Gao reg – RGS8-Galphao binding modulators, primary screen, biochemical, multiplexed bead flow cytometry; actives 0.34% (n = 220,000); actives lie on both sides; response (percent of control binding), % at 10 µM; AID 1423, 2008; Guanine nucleotide-binding protein G(o) subunit alpha (Homo sapiens), P09471; in the data active means response below about 60% or above about 140%; inactive means in between;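 further: Galphao activated as the GDP aluminium fluoride complex binding bead-coupled RGS8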
# GSH fluor – compound fluorescence on glutathione beads, profiling panel, artefact control, biophysical, 488/530 nm, flow cytometry. GSH beads flow cytometry, compound fluorescence 488/530 nm; stronger effect = higher value. fluorescence (KMESF) at 10 µM. actives 0.25% (n = 190,000); in the data active means fluorescence above about 89;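 further: glutathione beads carrying GST-tagged Bcl family fusion proteins plus one bare bead set; values are compound well signal with DMSO vehicle wells as background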
# Avidin bead fluor – green autofluorescence of compounds with avidin beads – biophysical, 488/530 nm, flow cytometry, artefact control, profiling panel; compound fluorescence 488/530 nm; stronger effect = higher value; fluorescence (KMESF) at 10 µM; actives 0.38% (n = 220,000); AID 1775, 2009; in the data active means fluorescence above about 47
# RGS7-Gao – RGS7-Galphao binding modulators, primary screen, biochemical, multiplexed bead flow cytometry; Guanine nucleotide-binding protein G(o) subunit alpha (Homo sapiens), P09471; actives lie on both sides; binding response (% of control), % at 10 µM; actives 0.35% (n = 220,000); AID 1439, 2008; in the data active means binding response below about 49% or above about 150%; inconclusive means no clear call, values can overlap the other calls; inactive means in between;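 further: fluorescent Galphao held in activated GDP-AlF4 state binding bead-coupled RGS7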
# RGS-Gao – modulators of RGS–Galpha-o binding, primary screen, biochemical, multiplexed beads, flow cytometry, RGS4/7/8/16/19. shares compounds with RGS16-Gao. multiplexed bead flow cytometry. RGS4–Galpha-o binding response, % at 10 µM. actives 99% (n = 1,600). AID 1504, 2009;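 further: fluorescently labeled Galpha-o bound to GDP with aluminium fluoride binding biotinylated RGS beads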
# Biotin-avidin – disruption of biotin probe capture by avidin, counter-screen for RGS protein interaction modulators, biochemical, flow cytometry, bead-based | shares compounds with RGS16-Gao | streptavidin beads, fluorescein-biotin binding | inhibition, % at 10 µM | 1,700 tested, under 10 active | AID 1783, 2009;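 active means inhibition above 50%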;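 further: median green fluorescence of gated singlet beads compared with DMSO control wells; 0% = DMSO wells and 100% = complete loss of bead fluorescence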
# RGS8-Gao single – RGS8-Galphao binding modulators, confirmation, biochemical, multiplexed bead flow cytometry, single concentration; shares compounds with RGS16-Gao; bead-based flow cytometry RGS8-Galphao binding, fluorescence; actives lie on both sides; binding response (% of control), % at 10 µM; actives 3% (n = 1,700); AID 1836, 2009; in the data active means binding response below about 72% or above about 130%; inactive means in between;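 further: Galphao activated as GDP AlF4 complex before binding bead RGS8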
# RGS7-Gao single – RGS7-Galphao binding modulators, confirmation, biochemical, multiplexed bead flow cytometry, single concentration; AID 1837, 2009; shares compounds with RGS16-Gao; response (percent of control binding), % at 10 µM; bead-based flow cytometry RGS7-Galphao binding; actives lie on both sides; actives 7.8% (n = 1,700); in the data active means response below about 75% or above about 130%; inactive means in between;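 further: fluorescent Galphao activated with GDP and aluminum fluoride binding bead-coupled RGS7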
# RGS16-Gao conf – modulators of RGS16-Galphao protein binding, confirmation, biochemical, single concentration, multiplexed bead flow cytometry; response (% of control binding), % at 10 µM; actives 4% (n = 1,700); shares compounds with RGS16-Gao; bead-based flow cytometry; actives lie on both sides; AID 1838, 2009; in the data active means response below about 74% or above about 130%; inactive means in between;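 further: Galphao activated as the GDP aluminium fluoride complex binding bead-coupled RGS16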
# RGS4-Gao single – modulators of RGS4-Galphao protein binding, confirmation, biochemical, single concentration, multiplexed bead flow cytometry. actives 4% (n = 1,700). binding response (% of control), % at 10 µM. AID 1840, 2009. actives lie on both sides. shares compounds with RGS16-Gao; in the data active means binding response below about 74% or above about 130%; inactive means in between
# RGS19-Gao conf – regulators of RGS19-Galphao binding, confirmation, biochemical, single point, multiplexed bead flow cytometry; actives 5% (n = 1,700); shares compounds with RGS16-Gao; AID 1841, 2009; bead-based flow cytometry RGS19-Galphao binding; actives lie on both sides; response (percent of control binding), % at 10 µM; in the data active means response below about 50% or above about 160%; inactive means in between;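 further: 100% = no compound control and 0% = blank background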
# * hit, by the source's call; ? = inconclusive; · = no result given; [ ] = dose if it differs, or a comment. A selection: hits, their analogues and other compounds. The true share with any hit is near 1.2%. Unless noted, how the calls were made is not given here.
SMILES,RGS16-Gao,RGS4-Gao reg,RGS8-Gao reg,GSH fluor,Avidin bead fluor,RGS7-Gao,Biotin-avidin,RGS8-Gao single,RGS7-Gao single,RGS16-Gao conf,RGS4-Gao single,RGS19-Gao conf,others
O=C(Cc1c[nH]c2ccccc12)N/N=C/c1ccc(F)cc1,21*,92,78,14,7,87,1,104,99,103,105,102,RGS-Gao=92*
CC1=NOC(=O)/C1=C/c1ccc(N(C)C)cc1,100,101,100,34,13,102,·,·,·,·,·,·,
NNC(=O)c1csc(CS(=O)(=O)c2ccc(Cl)cc2)n1,101,111,86,·,12,?,0,109,116,111,111,97,
S=C1N(c2ccccc2)C(c2ccccc2)N2CCCN12 (configuration not stated),96,102,102,14,13,98,·,·,·,·,·,·,
Cc1cc(C)c(NS(=O)(=O)c2ccc(NC(=O)/C=C/C(=O)O)cc2)c(C)c1,1.1*,9.7*,12*,9,-3,-0.2*,1,98,97,98,99,109,
Nc1ccc2oc(-c3ccccc3Cl)nc2c1,98,102,100,12,14,96,·,·,·,·,·,·,
CC1CCN(S(=O)(=O)c2cccc(C(=O)Oc3ccc([N+](=O)[O-])cc3)c2)CC1,24*,97,83,11,8,114,2,98,105,100,102,89,RGS-Gao=97*
CCOC(=O)c1cccc2c1-c1ccccc1/C2=N/O,106,103,106,6,19,102,·,·,·,·,·,·,
CCCCN(CC)Cc1ccc(CNC(=O)Nc2ccc(Cl)cc2)o1,103,103,104,16,5,103,·,·,·,·,·,·,
CCN(C(=O)c1ccc(NC(C)=O)cc1)c1ccccc1,-20*,78,71,15,10,88,1,98,97,97,99,100,RGS-Gao=78*
CCCCOc1ccc(/C=C/C(=O)NC2=Nc3ccccc3NC(C)=C2C(=O)OCC)cc1OC,101,104,103,24,10,102,·,·,·,·,·,·,
CC/C(=N/NC(=O)c1ccccc1)c1ccc(OCCN2CCOCC2)cc1,229,207*[activator],189*[activator],11,2,190*[activator],1,101,98,99,99,110,
O=C(c1ccncc1)N1N=C(C2CCCCC2)CC1(O)C(F)(F)F (configuration not stated),15,47*,61,11,2,51,4,96,72*,89,83,78,
Cc1nn(Cc2ccc(F)cc2)c2sc(C(=O)Nc3ccccc3N3CCOCC3)cc12,15*,89,83,7,6,91,0,98,92,99,98,97,RGS-Gao=89*
COCCNC(=O)C12CC3CC(CC(Cl)(C3)C1)C2,108,108,104,·,6,?,·,·,·,·,·,·,
CCOc1ccc2oc(C(=O)NCC(C)(C)CN(C)C)c(C)c2c1,99,98,99,25,8,?,·,·,·,·,·,·,
Cn1c(CO)cnc1-c1ccccc1,150,151*[activator],132,·,6,?,0,100,99,97,102,99,
CCN(CC)Cc1c(-c2ccccc2)[nH]c2ccc(C)cc2c1=O,409,110,142*[activator],36,2,104,-3,107,100,107,102,91,RGS-Gao=110*
COc1ccc(OC)c(-c2cc(C(=O)NCc3ccc(Cl)cc3)no2)c1,100,105,102,10,4,106,·,·,·,·,·,·,
O=C(CCN1CCOCC1)NNC(=O)/C(=C/c1ccccc1)NC(=O)c1ccccc1,64,43*,86,10,13,54,1,111,101,112,102,101,
COc1ccc(/C=N/NC(=O)c2c(C)nc3ccccn23)cc1[N+](=O)[O-],105,109,104,·,7,?,·,·,·,·,·,·,
O=C(NCc1ccncc1)C(=O)N/N=C/c1ccccn1,109,102,103,24,12,108,·,·,·,·,·,·,
Cc1ccc(-n2nc3c(SCCN4CCOCC4)nnc(C)c3c2C)cc1,100,97,99,17,18,100,·,·,·,·,·,·,
CC1=CC(C)(C)Nc2ccccc21,13*,77,63,13,4,73,0,100,100,102,103,104,RGS-Gao=77*
N#Cc1ccccc1S(=O)(=O)c1ccccc1C(=O)Nc1ccccc1,132,110,116,9,18,114,·,·,·,·,·,·,
COc1ccc(-n2nc(C(=O)NCC(=O)NCC3COc4ccccc4O3)c3ccccc3c2=O)cc1 (configuration not stated),104,104,102,15,12,?,·,·,·,·,·,·,
O=C(NCCCN1CCN(c2ccc(F)cc2)CC1)c1cccc(N2CCCC2=O)c1,89,92,98,16,23,89,·,·,·,·,·,·,
